Reference: PubChem BioAssay AID1159580 (chemical genetic matrix, 2015)
About 2,000 (36%) of roughly 5,500 compounds were called active. Inconclusive results (about 18%) are left out. Rule as the data show it: active = normalized growth mostly below about 0.91 (no sharp cut-off); inconclusive = no clear call, values can overlap the other calls; inactive = mostly above about 0.92. The list shows a part of the results.

Experiment: chemical genetic growth profiling, strain panel (AID 1159580);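 also: tested at 20 µM; growth read once vehicle control cultures reached saturation at 30 °C; 1 = growth at the plate median or of vehicle wells; lower values mean less growth of the strain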
Settings: growth OD

Measured: normalized growth

COc1ccc(-c2oc3cc(O[C@H]4O[C@H](CO)[C@@H](O)[C@H](O)[C@H]4O)c(OC)c(O)c3c(=O)c2OC)cc1O
inactive: S. cerevisiae deletion strains, locus YAL013W, strain DEP1, hits give low values 1.02 | S. cerevisiae deletion strains, locus YAL021C, strain ccr4, hits give low values 1.01 | S. cerevisiae deletion strains, locus YAL026C, strain drs2, hits give low values 0.996 | S. cerevisiae deletion strains, locus YAL030W, strain snc1, hits give low values 1 | S. cerevisiae deletion strains, locus YBL061C, strain skt5, hits give low values 0.996 | S. cerevisiae deletion strains, locus YBR009C, strain hhf1, hits give low values 0.997 | S. cerevisiae deletion strains, locus YBR021W, strain FUR4, hits give low values 1 | S. cerevisiae deletion strains, locus YBR023C, strain chs3, hits give low values 0.992 | S. cerevisiae deletion strains, locus YBR171W, strain sec66, hits give low values 0.99 | S. cerevisiae deletion strains, locus YBR229C, strain ROT2, hits give low values 1 | S. cerevisiae deletion strains, locus YBR231C, strain swc5, hits give low values 0.99 | S. cerevisiae deletion strains, locus YBR279W, strain paf1, hits give low values 1 | S. cerevisiae deletion strains, locus YCL011C, strain gbp2, hits give low values 1 | S. cerevisiae deletion strains, locus YCL016C, strain dcc1, hits give low values 1 | S. cerevisiae deletion strains, locus YCL029C, strain bik1, hits give low values 0.969 | S. cerevisiae deletion strains, locus YCL061C, strain MRC1, hits give low values 0.998 | S. cerevisiae deletion strains, locus YCL069W, strain vba3, hits give low values 0.999 | S. cerevisiae deletion strains, locus YCR088W, strain abp1, hits give low values 0.996 | S. cerevisiae deletion strains, locus YDL005C, strain med2, hits give low values 1.01 | S. cerevisiae deletion strains, locus YDL035C, strain GPR1, hits give low values 0.991 | S. cerevisiae deletion strains, locus YDL040C, strain nat1, hits give low values 0.994 | S. cerevisiae deletion strains, locus YDL074C, strain BRE1, hits give low values 0.925 | S. cerevisiae deletion strains, locus YDL101C, strain DUN1, hits give low values 0.997 | S. cerevisiae deletion strains, locus YDL134C, strain PPH21, hits give low values 0.982 | S. cerevisiae deletion strains, locus YDL185W, strain tfp1, hits give low values 0.984 | S. cerevisiae deletion strains, locus YDL192W, strain arf1, hits give low values 0.961 | S. cerevisiae deletion strains, locus YDR001C, strain nth1, hits give low values 1 | S. cerevisiae deletion strains, locus YDR069C, strain doa4, hits give low values 1 | S. cerevisiae deletion strains, locus YDR101C, strain arx1, hits give low values 0.97 | S. cerevisiae deletion strains, locus YDR137W, strain rgp1, hits give low values 0.905 | S. cerevisiae deletion strains, locus YDR159W, strain sac3, hits give low values 1 | S. cerevisiae deletion strains, locus YDR162C, strain NBP2, hits give low values 0.983 | S. cerevisiae deletion strains, locus YDR195W, strain ref2 1.01 | S. cerevisiae deletion strains, locus YDR297W, strain sur2, hits give low values 0.989 | S. cerevisiae deletion strains, locus YDR318W, strain mcm21, hits give low values 0.962 | S. cerevisiae deletion strains, locus YDR334W, strain swr1, hits give low values 0.996 | S. cerevisiae deletion strains, locus YDR335W, strain msn5, hits give low values 1 | S. cerevisiae deletion strains, locus YDR388W, hits give low values 0.971 | S. cerevisiae deletion strains, locus YDR392W, strain spt3, hits give low values 0.897 | S. cerevisiae deletion strains, locus YDR502C, strain sam2, hits give low values 0.956 | S. cerevisiae deletion strains, locus YEL003W, strain gim4, hits give low values 0.996 | S. cerevisiae deletion strains, locus YEL037C, strain rad23, hits give low values 0.994 | S. cerevisiae deletion strains, locus YEL061C, strain CIN8 (second series), hits give low values 1 | S. cerevisiae deletion strains, locus YEL061C, strain CIN8, hits give low values 0.981 | S. cerevisiae deletion strains, locus YER015W, strain faa2, hits give low values 1.01 | S. cerevisiae deletion strains, locus YER016W, strain bim1, hits give low values 0.997 | S. cerevisiae deletion strains, locus YER110C, hits give low values 0.964 | S. cerevisiae deletion strains, locus YER111C, strain swi4, hits give low values 1 | S. cerevisiae deletion strains, locus YER155C, strain BEM2 (second series), hits give low values 0.998 | S. cerevisiae deletion strains, locus YER155C, strain BEM2, hits give low values 1.01 | S. cerevisiae deletion strains, locus YER167W, strain BCK2, hits give low values 0.999 | S. cerevisiae deletion strains, locus YFR010W, strain ubp6, hits give low values 1 | S. cerevisiae deletion strains, locus YGL078C, strain dbp3, hits give low values 0.975 | S. cerevisiae deletion strains, locus YGL086W, strain mad1, hits give low values 0.97 | S. cerevisiae deletion strains, locus YGL167C, strain pmr1, hits give low values 0.994 | S. cerevisiae deletion strains, locus YGL173C, strain kem1, hits give low values 0.989 | S. cerevisiae deletion strains, locus YGL227W, strain vid30, hits give low values 0.996 | S. cerevisiae deletion strains, locus YGL240W, strain doc1, hits give low values 1.01 | S. cerevisiae deletion strains, locus YGL248W, strain PDE1, hits give low values 0.984 | S. cerevisiae deletion strains, locus YGL253W, strain hxk2, hits give low values 1 | S. cerevisiae deletion strains, locus YGR078C, strain PAC10, hits give low values 0.959 | S. cerevisiae deletion strains, locus YGR135W, strain pre9, hits give low values 0.949 | S. cerevisiae deletion strains, locus YGR229C, strain SMI1, hits give low values 0.956 | S. cerevisiae deletion strains, locus YGR252W, strain gcn5, hits give low values 0.891 | S. cerevisiae deletion strains, locus YHR013C, strain ard1, hits give low values 1.01 | S. cerevisiae deletion strains, locus YHR027C, strain rpn1, hits give low values 1.01 | S. cerevisiae deletion strains, locus YHR030C, strain SLT2, hits give low values 1 | S. cerevisiae deletion strains, locus YHR079C, strain IRE1 (second series), hits give low values 0.99 | S. cerevisiae deletion strains, locus YHR094C, strain hxt1, hits give low values 0.981 | S. cerevisiae deletion strains, locus YHR129C, strain ARP1, hits give low values 0.969 | S. cerevisiae deletion strains, locus YHR142W, strain chs7, hits give low values 0.985 | S. cerevisiae deletion strains, locus YHR200W, strain rpn10, hits give low values 0.953 | S. cerevisiae deletion strains, locus YIL066C, strain RNR3, hits give low values 0.98 | S. cerevisiae deletion strains, locus YIL073C, strain SPO22, hits give low values 0.971 | S. cerevisiae deletion strains, locus YIL125W, strain kgd1, hits give low values 0.981 | S. cerevisiae deletion strains, locus YIR030C, strain dcg1, hits give low values 0.982 | S. cerevisiae deletion strains, locus YJL092W, strain hpr5, hits give low values 1 | S. cerevisiae deletion strains, locus YJL095W, strain BCK1 (second series), hits give low values 0.992 | S. cerevisiae deletion strains, locus YJL095W, strain BCK1, hits give low values 0.916 | S. cerevisiae deletion strains, locus YJL115W, strain asf1, hits give low values 1 | S. cerevisiae deletion strains, locus YJL129C, strain trk1, hits give low values 0.935 | S. cerevisiae deletion strains, locus YJL134W, strain LCB3, hits give low values 0.995 | S. cerevisiae deletion strains, locus YJL154C, strain vps35, hits give low values 1.01 | S. cerevisiae deletion strains, locus YJL164C, strain tpk1, hits give low values 0.992 | S. cerevisiae deletion strains, locus YJL166W, strain qcr8, hits give low values 1 | S. cerevisiae deletion strains, locus YJL168C, strain set2, hits give low values 0.977 | S. cerevisiae deletion strains, locus YJL187C, strain SWE1 (second series), hits give low values 0.965 | S. cerevisiae deletion strains, locus YJL187C, strain SWE1, hits give low values 1.01 | S. cerevisiae deletion strains, locus YJR043C, strain POL32, hits give low values 0.982 | S. cerevisiae deletion strains, locus YKL009W, strain mrt4, hits give low values 0.965 | S. cerevisiae deletion strains, locus YKL068W, hits give low values 0.99 | S. cerevisiae deletion strains, locus YKL085W, strain MDH1 (second series), hits give low values 0.994 | S. cerevisiae deletion strains, locus YKL085W, strain MDH1, hits give low values 0.994 | S. cerevisiae deletion strains, locus YKL160W, strain elf1, hits give low values 0.992 | S. cerevisiae deletion strains, locus YKR001C, strain vps1, hits give low values 1 | S. cerevisiae deletion strains, locus YKR026C, strain gcn3, hits give low values 0.995 | S. cerevisiae deletion strains, locus YKR091W, strain srl3, hits give low values 1 | S. cerevisiae deletion strains, locus YLL001W, strain dnm1, hits give low values 0.994 | S. cerevisiae deletion strains, locus YLL026W, hits give low values 0.995 | S. cerevisiae deletion strains, locus YLL041C, strain sdh2, hits give low values 1 | S. cerevisiae deletion strains, locus YLR027C, strain aat2, hits give low values 1.01 | S. cerevisiae deletion strains, locus YLR039C, strain RIC1, hits give low values 0.989 | S. cerevisiae deletion strains, locus YLR058C, strain SHM2, hits give low values 0.989 | S. cerevisiae deletion strains, locus YLR102C, strain apc9, hits give low values 0.968 | S. cerevisiae deletion strains, locus YLR221C, strain rsa3, hits give low values 0.997 | S. cerevisiae deletion strains, locus YLR258W, strain gsy2, hits give low values 1 | S. cerevisiae deletion strains, locus YLR262C, strain YPT6 (second series), hits give low values 0.951 | S. cerevisiae deletion strains, locus YLR262C, strain YPT6, hits give low values 0.979 | S. cerevisiae deletion strains, locus YLR268W, strain sec22, hits give low values 0.955 | S. cerevisiae deletion strains, locus YLR320W, strain mms22, hits give low values 0.993 | S. cerevisiae deletion strains, locus YLR330W, strain CHS5, hits give low values 1.01 | S. cerevisiae deletion strains, locus YLR342W, strain FKS1 (second series), hits give low values 0.983 | S. cerevisiae deletion strains, locus YLR342W, strain FKS1, hits give low values 0.995 | S. cerevisiae deletion strains, locus YLR357W, strain rsc2, hits give low values 0.985 | S. cerevisiae deletion strains, locus YLR370C, strain arc18, hits give low values 0.989 | S. cerevisiae deletion strains, locus YLR371W, strain rom2, hits give low values 0.979 | S. cerevisiae deletion strains, locus YLR384C, strain iki3, hits give low values 1.01 | S. cerevisiae deletion strains, locus YLR418C, strain cdc73, hits give low values 0.877 | S. cerevisiae deletion strains, locus YML016C, strain PPZ1, hits give low values 0.994 | S. cerevisiae deletion strains, locus YML032C, strain rad52, hits give low values 0.969 | S. cerevisiae deletion strains, locus YML120C, strain ndi1, hits give low values 0.998 | S. cerevisiae deletion strains, locus YML124C, strain tub3, hits give low values 0.981 | S. cerevisiae deletion strains, locus YMR058W, strain fet3, hits give low values 0.998 | S. cerevisiae deletion strains, locus YMR078C, strain ctf18, hits give low values 0.976 | S. cerevisiae deletion strains, locus YMR125W, strain sto1, hits give low values 0.995 | S. cerevisiae deletion strains, locus YMR129W, hits give low values 0.998 | S. cerevisiae deletion strains, locus YMR205C, strain PFK2, hits give low values 0.981 | S. cerevisiae deletion strains, locus YMR223W, strain ubp8, hits give low values 0.977 | S. cerevisiae deletion strains, locus YMR231W, strain pep5, hits give low values 0.995 | S. cerevisiae deletion strains, locus YMR307W, strain GAS1, hits give low values 0.92 | S. cerevisiae deletion strains, locus YNL067W, strain RPL9B, hits give low values 0.98 | S. cerevisiae deletion strains, locus YNL071W, strain lat1, hits give low values 1.01 | S. cerevisiae deletion strains, locus YNL209W, strain ssb2, hits give low values 0.998 | S. cerevisiae deletion strains, locus YNL233W, strain BNI4, hits give low values 0.977 | S. cerevisiae deletion strains, locus YNL248C, strain rpa49, hits give low values 1 | S. cerevisiae deletion strains, locus YNL250W, strain rad50, hits give low values 0.974 | S. cerevisiae deletion strains, locus YNL271C, strain bni1, hits give low values 0.978 | S. cerevisiae deletion strains, locus YNL298W, strain CLA4, hits give low values 0.963 | S. cerevisiae deletion strains, locus YNL307C, strain MCK1, hits give low values 0.928 | S. cerevisiae deletion strains, locus YNL322C, strain KRE1 (second series), hits give low values 0.999 | S. cerevisiae deletion strains, locus YNL322C, strain KRE1, hits give low values 0.985 | S. cerevisiae deletion strains, locus YNR049C, strain mso1, hits give low values 1 | S. cerevisiae deletion strains, locus YNR052C, strain pop2, hits give low values 0.948 | S. cerevisiae deletion strains, locus YOL012C, strain htz1 0.832 | S. cerevisiae deletion strains, locus YOL147C, strain pex11, hits give low values 0.962 | S. cerevisiae deletion strains, locus YOR001W, strain rrp6, hits give low values 1.02 | S. cerevisiae deletion strains, locus YOR061W, strain CKA2, hits give low values 0.993 | S. cerevisiae deletion strains, locus YOR069W, strain VPS5, hits give low values 0.997 | S. cerevisiae deletion strains, locus YOR070C, strain gyp1, hits give low values 1.02 | S. cerevisiae deletion strains, locus YOR080W, strain dia2, hits give low values 0.999 | S. cerevisiae deletion strains, locus YOR083W, strain WHI5, hits give low values 1 | S. cerevisiae deletion strains, locus YOR106W, strain vam3, hits give low values 1 | S. cerevisiae deletion strains, locus YOR136W, strain idh2, hits give low values 0.986 | S. cerevisiae deletion strains, locus YOR144C, strain elg1, hits give low values 0.968 | S. cerevisiae deletion strains, locus YOR184W, strain ser1, hits give low values 0.944 | S. cerevisiae deletion strains, locus YOR265W, strain rbl2, hits give low values 0.993 | S. cerevisiae deletion strains, locus YOR270C, strain vph1, hits give low values 0.987 | S. cerevisiae deletion strains, locus YOR290C, strain snf2, hits give low values 0.984 | S. cerevisiae deletion strains, locus YOR316C, strain cot1, hits give low values 0.974 | S. cerevisiae deletion strains, locus YPL051W, strain arl3, hits give low values 0.998 | S. cerevisiae deletion strains, locus YPL078C, strain atp4, hits give low values 1.01 | S. cerevisiae deletion strains, locus YPL106C, strain sse1, hits give low values 0.995 | S. cerevisiae deletion strains, locus YPL240C, strain hsp82, hits give low values 1 | S. cerevisiae deletion strains, locus YPR119W, strain clb2, hits give low values 0.978 | S. cerevisiae deletion strains, locus YPR141C, strain kar3, hits give low values 0.977 | S. cerevisiae deletion strains, locus YPR163C, strain tif3, hits give low values 0.933 | S. cerevisiae deletion strains, locus YPR167C, strain met16, hits give low values 0.978 | S. cerevisiae deletion strains, strain wtn01, hits give low values 0.971 | S. cerevisiae strains, strain wild type, hits give low values 0.993
